# Only some compounds are listed: those with a hit (about 2.9% of all), similar ones and a draw of the others.
# FXN GAA850 act – activators of GAA850 frataxin (FXN) promoter | activation, % at 6 µM | AID 540364 | HEK293 lucGAA850 FXN promoter luciferase reporter, 24 h; percent of 10 µM SAHA response | 360,000 compounds, 0.56% hits;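 active means activation above the average of all compounds screened plus 3 SD, cutoff fixed separately per campaign, cut at about 7.5% in these data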;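 further: 0% = DMSO wells and 100% = 10 µM SAHA wells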
# FAS TE block – FAS thioesterase (human) inhibition. P49327. recombinant FAS-TE, OMFH fluorogenic substrate, fluorescence endpoint. inhibition, % at 15 µM. 360,000 compounds, 0.67% hits;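 active means compounds whose normalised, plate-corrected inhibition of enzyme fluorescence in the single-dose primary screen is 50% or more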;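 further: 0% = DMSO with enzyme and 100% = substrate without enzyme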
# proKLK7 act – activators of human kallikrein-7 zymogen; P49862; purified proKLK7, EDANS-DABCYL substrate fluorescence; 100% is mature enzyme control, 0% vehicle; activation, % at 7 µM; 370,000 compounds, 0.9% hits; AID 652039;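 active means activation above the mean of all tested compounds plus 3 SD, computed per campaign excluding outliers beyond control limits, cut at about 13% in these data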
# Target sequence (P49862 whole entry, looked up): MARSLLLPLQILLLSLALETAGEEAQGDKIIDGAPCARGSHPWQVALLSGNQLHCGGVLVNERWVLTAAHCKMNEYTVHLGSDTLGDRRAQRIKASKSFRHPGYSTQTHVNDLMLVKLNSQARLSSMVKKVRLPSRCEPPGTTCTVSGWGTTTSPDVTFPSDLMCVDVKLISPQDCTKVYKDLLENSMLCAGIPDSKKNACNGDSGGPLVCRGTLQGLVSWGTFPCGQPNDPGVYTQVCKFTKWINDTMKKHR
# SMARCA2 activ – SMARCA2 function activation, primary screen. MG213 cells, MMTV-luciferase reporter, dexamethasone, overnight. activation, % at 9.1 µM. 370,000 compounds, 1% hits; in the data active means activation above about 7.8%;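 further: 0% = vehicle wells and 100% = reference activator wells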
# SMARCA2 act conf – confirmation of SMARCA2 (BRM) function activators; shares compounds with SMARCA2 activ; MG213 cells, MMTV-luciferase with dexamethasone, luminescence, overnight; MG213 cells expressing E1A, Rb sequestered; DMSO wells 0%, reference activator 100%; AID 652260; 3,500 compounds, 30% hits; activation, % at 9.1 µM;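 active means activation above its plate's cutoff, the mean activation of tested wells plus 3 SD, cut at about 7.9% in these data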
# VP16 Luc act – activates GAL4-VP16 luciferase, flagging SMARCA2 activator hits; shares compounds with SMARCA2 activ; HEK293 GAL4-VP16 pG5luc reporter, luciferase luminescence; scaled: DMSO wells 0%, SAHA wells 100%; activation, % at 9.1 µM; 3,500 compounds, 41% hits; AID 686939;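 active means activation above the solvent-only control well mean plus 3 SD, averaged across control plates, cut at about 5.2% in these data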
# proKLK7 act conf – confirmation of human kallikrein-7 zymogen activators; activation, % at 7 µM; AID 686949; shares compounds with proKLK7 act; purified proKLK7, EDANS-DABCYL substrate fluorescence; scaled: vehicle 0, mature enzyme 100; 3,200 compounds, 68% hits;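 active means activation, as change over the incubation, above the mean of all tested compounds plus 3 SD, cut at about 13% in these data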
# EDANS-DABCYL int – counter-screen for kallikrein-7 activators: EDANS-DABCYL optical interference; 3,200 compounds, 80% hits; activation, % at 7 µM; EDANS-DABCYL substrate fluorescence interference, no enzyme, 4 h; solvent 0%, active enzyme control 100%; shares compounds with proKLK7 act;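 active means activation above the all-compound mean plus 3 SD, ignoring values outside control-based bounds, cut at about 4.8% in these data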;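 further: value is the 4 h activation minus the activation read at time zero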
# * hit, by the source's call; · = no result given.
SMILES,FXN GAA850 act,FAS TE block,proKLK7 act,SMARCA2 activ,SMARCA2 act conf,VP16 Luc act,proKLK7 act conf,EDANS-DABCYL int
CN1CCN(S(=O)(=O)c2cccc(C(=O)Nc3sc4c(c3-c3nc5ccccc5[nH]3)CCCC4)c2)CC1,1,46,50*,21*,4,4,-4,12*
COC(=O)c1ccc2c(c1)C(C)(C)C(/C=C/c1ccc(O)cc1)=[N+]2C,-7,-8,25*,14*,-16,-2,0,2
Cc1ccc(S(=O)(=O)N2CCCCC2)cc1NC(=O)C1CCN(C(=O)OC(C)(C)C)CC1,2,0,1,2,·,·,·,·
Cc1cc2oc3cc(NCCC4CCCN4C)ccc3c(=O)c2cc1C (centres undefined),4,-1,62*,8.8*,21*,8.7*,68*,64*
COc1cc2c(cc1OC)C(CSc1ccccc1C(=O)O)=NC(C)(C)C2,6,-4,14*,9.3*,9.4*,5.8*,6,5.2*
CC1CCCN(CC(=O)Nc2ccc(S(=O)(=O)N3CCCCC3)cc2)C1 (centres undefined),2,5,0,-3,·,·,·,·
COc1ccc(C(=O)Nc2cc3c(cc2Cl)OCCCO3)cc1,5,1,0,5,·,·,·,·
CCN(CC)CCCNc1ccc2ncn3c4ccc(O)cc4c(=O)c1c23,1,-126,71*,8.1*,34*,3,9,28*
COc1cc(C2Nc3ccccc3C(=O)N2c2ccc(Cl)cc2)c(Cl)cc1OCC(=O)O (centres undefined),5,1,22*,10*,12*,9.5*,26*,27*
Cc1ccc(C2=NNC(c3cccc(F)c3)S2)cc1 (centres undefined),1,6,0,1,·,·,·,·
CS(=O)(=O)Nc1ccc(C(=O)Nc2ccc3ccccc3c2)cc1,3,-3,13*,8.4*,16*,7.2*,1,1
COc1ccc(-c2cn3cc(C(=O)NN)ccc3n2)cc1,2,0,40*,11*,8.8*,5.4*,8,10.0*
N#CCC(=O)N1CCN(Cc2ccc3c(c2)OCO3)CC1,1,-2,0,-4,·,·,·,·
CCN(CC)CCn1c2ccccc2c2cnc(N)c(C#N)c21,-3,0,18*,47*,71*,-2,7,3
O=C(COC(=O)c1ccccc1NCCO)Nc1ccc(S(=O)(=O)NC2=NCCCCC2)cc1,2,-5,23*,11*,0,1,-32,-21
Cc1cc(N2CCCC2)nc2ccc(NC(=S)NCCCN3CCC(C)CC3)cc12,2,-10,15*,12*,19*,1,34*,45*
O=C(Nc1ccc2nccnc2c1)Nc1ccccc1Cl,3,-7,20*,8.9*,1,6.8*,46*,44*
CCN(CC)CCn1nc2c3c(cccc3c1=O)-c1ccccc1-2,5,-6,18*,35*,72*,4,-5,-14
CC(=O)Nc1cccc(-c2cccc3nccn23)c1,2,-8,18*,11*,8.9*,7.7*,24*,27*
COc1cc(NC(=S)Nc2ccc(Br)cc2Cl)c(OC)cc1Cl,2,10,0,1,·,·,·,·
O=C1C=C(c2cccc3c2oc2ccccc23)CCC1,6,18,-3,4,·,·,·,·
C=CCN(C(=O)[C@@H](CCCC)[C@@H](O)c1ccc2ccccc2c1)c1ccccc1,·,·,0,-2,·,·,·,·
Cc1ccccc1OCCC(=O)N(Cc1ccccc1)c1c(N)n(Cc2ccccc2)c(=O)[nH]c1=O,-9,5,0,4,·,·,·,·
COC(=O)C1(O)CC(CC(C)C)=NN1C(=O)c1ccccc1 (centres undefined),0,-9,0,3,·,·,·,·
c1ccc2c(c1)CCN(C1=Nc3cccc4cccc1c34)C2,3,-7,14*,12*,4,3,7,8.2*
SMILES,FXN GAA850 act,FAS TE block,proKLK7 act,SMARCA2 activ,SMARCA2 act conf,VP16 Luc act,proKLK7 act conf,EDANS-DABCYL int
CC(CCc1ccccc1)NCC(O)c1ccc(O)c(C(N)=O)c1 (centres undefined),-2,1,-6,2,·,·,·,·
COC(=O)c1ccc2c(c1)C(C)(C)C(/C=C/c1ccc(OC)c(OC)c1OC)=[N+]2C,4,-6,-4,-2,·,·,·,·
Cc1cc(SCC(=O)NN=C2CCN(C(C)C)CC2)c(C)cc1Br,1,-5,0,-3,·,·,·,·
Oc1ccccc1C=Nc1ccccc1-c1nc2ccccc2[nH]1,2,-2,77*,8.3*,5,11*,-386,-354
Cc1nc2nc(-c3cccs3)cn2nc1C,3,-1,68*,10*,11*,13*,68*,66*
CC1(C)SC2c3ccccc3C(=O)N2[C@@H]1C(=O)NC1CC1 (some centres undefined),-1,-9,0,2,·,·,·,·
CN1CCSc2ccc(C(=O)Nc3cc(F)ccc3F)cc21,7,21,16*,11*,3,12*,11,12*
CC1(C)Cc2c(c(-c3ccco3)nc3sc4c(NCCN5CCOCC5)ncnc4c23)CO1,4,5,-16,3,·,·,·,·
O=C(Cn1nnc2ccccc2c1=O)Nc1cccc(S(=O)(=O)N2CCOCC2)c1,1,-6,0,1,·,·,·,·
Cc1cc(C)c2c(N)c3ccccc3nc2n1,-4,-6,16*,19*,30*,-1,70*,77*
O=C(OCc1cc(=O)oc2cc(O)ccc12)c1cc(S(=O)(=O)N2CCOCC2)ccc1F,-2,-3,644*,8.4*,12*,-1,677*,654*
O=c1[nH]c2ccccc2nc1-c1cccs1,2,-7,32*,8.2*,8.6*,4,32*,43*
C=CCSc1nnc(-c2cccc3ccccc23)o1,1,-6,-1,-1,·,·,·,·
Cc1ccc(-n2nc3cc(C)c(N)cc3n2)cc1,3,10,0,2,·,·,·,·
Cc1sc(NC(=O)COc2ccccc2)c(C#N)c1C,6,11,0,2,·,·,·,·
COc1nc(N=C(N)N)nc2ccc(C)cc12,·,·,17*,8.8*,43*,2,6,9.5*
Cc1c(C(c2cc(O)ccc2Cl)c2c(C)n(C)n(-c3ccccc3)c2=O)c(=O)n(-c2ccccc2)n1C,0,-7,-1,-1,·,·,·,·
CC1(c2nnc(-c3cccc(Cl)c3)o2)CC(c2c(Cl)cccc2Cl)=NO1 (centres undefined),0,20,1,1,·,·,·,·
